# Measured values from PubChem BioAssay (NCI).
# The panel holds about 83,000 compounds, 20% with a hit somewhere; the sample as a whole holds those more often.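 A percent growth of 40 corresponds to 60% growth inhibition; 0 means no net growth; -100 means all cells died. Active threshold: below 10.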 A number with no mark means an inactive call. Activity calls are given as the source filed them.
# System: MDA-MB-468 breast
# Test: NCI-60 one-dose screen, 48 h (100 = growth as untreated, 0 = no growth, -100 = all killed)
# Details: 10 µM unless noted
row,SMILES,growth
1,O=C(Nc1cnc(Nc2ccc(N3CCOCC3)nc2)nc1Oc1ccc(C(F)(F)F)cc1)c1ccncc1,103%
2,COC(=O)c1ccc2c(c1)nc(-c1ccc(O)c(OC)c1)n2-c1cc(C(C)(C)C)[nH]n1,104%
3,Nc1ccccc1NC(=O)c1ccc(-n2nc(-c3ccccc3)c3ccccc32)cc1,94.5%
4,COc1ccc(NS(=O)(=O)c2ccc(-c3cnc(C4CC4)o3)cc2)cc1Cl,9.75% (active)
5,CCc1nc2cc(F)c(/C=C/C(=O)NO)cc2c(=O)n1CCc1ccccc1,4.28% (active)
6,COc1ccccc1CNCCCN1C(=O)c2ccc3c4c(ccc(c24)C1=O)C(=O)N(CCCNCCCCN)C3=O,-55.7% (active)
7,COc1cc2c(cc1OC)C(C(CCCCCC(CCC(C)C)C1NCCc3cc(OC)c(OC)cc31)CCC(C)C)NCC2 (centres undefined),-87.1% (active)
8,O=C(c1ccccc1)C(c1ccccc1)N1CCOCC1 (centres undefined),103%
9,COc1cc(C2NC(c3ccc(Cl)cc3)C(C)/C(=N/NC(N)=S)C2C)cc(OC)c1OC (centres undefined),88%
10,Cn1c(=O)c2c(ncn2CC[N+](C)(C)C)n(C)c1=O,101%
11,O=C(Oc1ccc([N+](=O)[O-])cc1)c1ccc(CBr)cc1,84.9%
12,COC(=O)c1sc(-c2ccc(C)cc2)cc1O,99.5%
13,CCn1nc(C#Cc2c(C)ccc3c(Nc4ccc(Cl)cc4)nccc23)c2c(N)ncnc21,27.1%
14,CC(=O)N(O)CCCCCNC(=O)CCC(=O)N(O)CCCCCNC(=O)CCC(=O)N(O)CCCCCN(CCCCCCCCCC[P+](c1ccccc1)(c1ccccc1)c1ccccc1)CCCCCCCCCC[P+](c1ccccc1)(c1ccccc1)c1ccccc1,-42.6% (active)
